In PubChem BioAssay AID2322 (Broad Institute, 2010):
Hit rate of the full screen: of about 27,000 compounds, about 120 (0.44%) were called active. The sample holds actives, similar compounds and a random draw of the others, so the mix is not that of the screen. A number with no mark means an inactive call. Rule as the data show it: active = inhibition above about 20%; inconclusive = no clear call, values can overlap the other calls; inactive = below that.

These compounds were tested against Serine/threonine-protein kinase 33 (Homo sapiens) (UniProt Q9BYT3) (assay: STK33 kinase inhibitors, primary screen, biochemical, luminescence, ADP-Glo, MBP substrate (AID 2322)). Conditions: at 12.5 µM, stronger effect = higher value.
Chain of Serine/threonine-protein kinase 33 (Homo sapiens) (Q9BYT3 whole entry, looked up): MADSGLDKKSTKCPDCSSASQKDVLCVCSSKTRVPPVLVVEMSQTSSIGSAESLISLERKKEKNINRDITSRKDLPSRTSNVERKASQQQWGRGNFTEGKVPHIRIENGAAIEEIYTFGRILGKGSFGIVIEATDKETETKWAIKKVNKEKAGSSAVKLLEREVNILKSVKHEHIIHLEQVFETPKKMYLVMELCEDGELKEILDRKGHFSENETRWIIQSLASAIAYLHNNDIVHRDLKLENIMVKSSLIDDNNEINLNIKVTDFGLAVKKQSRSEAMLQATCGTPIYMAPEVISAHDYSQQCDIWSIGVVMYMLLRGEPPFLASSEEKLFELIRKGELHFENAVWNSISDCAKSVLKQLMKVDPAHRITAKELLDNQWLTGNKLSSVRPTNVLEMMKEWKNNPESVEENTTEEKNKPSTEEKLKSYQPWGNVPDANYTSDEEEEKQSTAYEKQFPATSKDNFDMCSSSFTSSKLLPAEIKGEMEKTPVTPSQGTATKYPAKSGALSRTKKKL

Going from `Cc1ccc(N(CC(=O)Nc2ccccc2Sc2ccccc2)S(C)(=O)=O)c(C)c1` to `COc1ccc(N(CC(=O)Nc2cc(C)ccc2OC)S(C)(=O)=O)cc1Cl`, the inhibition falls from -1.72% to -2.26%.

Compared with `COC(=O)c1ccc(NC(=O)CSc2nc(-c3ccccc3)cc(=O)[nH]2)cc1`, `O=C(CSc1nc2ccc(NC(=O)c3ccccc3Cl)cc2s1)Nc1ccc(F)cc1` is lower in inhibition: 4.41% for the first, 0.13% for the second.

Compared with `O=C(O)CCCC(=O)Nc1ccc(F)cc1`, `CCOc1ccc(NC(=O)CSc2nccc(C)n2)cc1` is higher in inhibition: -2.71% for the first, -0.939% for the second.

Compared with `O=C(NCc1ccccn1)c1ccccc1C(=O)c1ccccc1`, `O=C(CSc1nnc(-c2ccccn2)n1-c1ccccc1)Nc1ccc2cn[nH]c2c1` is higher in inhibition: -3.58% for the first, 0.339% for the second.

Going from `CCC(O)c1ccc2c(=O)c(-c3ccccc3F)coc2c1` (stereo unspecified) to `COc1ccc(C(C)=O)cc1CSc1nnc(-c2ccc(Br)cc2)n1-c1ccccc1`, the inhibition falls from 1.14% to -0.65%.

First: COc1ccc(/C=C/C(=O)O[C@@H]2[C@@H](OC(=O)/C=C/c3ccc(OC)cc3)[C@H](C)O[C@@H](O[C@H]3[C@@H]4C=CO[C@@H](O[C@@H]5O[C@H](CO)[C@@H](O)[C@H](O)[C@H]5O)[C@@H]4[C@@]4(CO)O[C@@H]34)[C@@H]2OC(C)=O)cc1
Second: C[C@@H]1CN([C@H](C)CO)C(=O)c2cc(NC(=O)Nc3ccc4c(c3)OCO4)ccc2O[C@H]1CN(C)Cc1ccc(-c2ccccc2)cc1
The inhibition of the first is lower: -0.911% for the first, 0.655% for the second.

First: C[C@H]1CN([C@@H](C)CO)C(=O)c2cc(NC(=O)Cn3cnnn3)ccc2O[C@H]1CN(C)S(C)(=O)=O
Second: C[C@H](CO)N1C[C@H](C)[C@@H](CN(C)S(=O)(=O)c2ccc(F)cc2)OCc2cnnn2CCCC1=O
The inhibition of the first is lower: -0.963% for the first, 3.05% for the second.

First: CCOC(=O)c1c(NC(=O)Cn2nc([N+](=O)[O-])c(Br)c2C)sc2c1CCCC2
Second: CCn1c(SCC(=O)Nc2cc(Cl)ccc2OC)nnc1-c1ccc(Br)cc1
The inhibition of the first is higher: 2.08% for the first, 1.48% for the second.

Compared with `Cc1cc(C)c2oc(-c3cccc(NC(=O)COc4ccc(Br)cc4)c3C)nc2c1`, `COc1ccc(N(C(C)C(=O)Nc2cccc(Br)c2)S(C)(=O)=O)cc1` (stereo unspecified) is lower in inhibition: 5.61% for the first, -0.0651% for the second.

First: CC(C)(C)c1ccc(OCC(=O)NCc2ccccn2)c(Br)c1
Second: NCCCC[C@@H]1NC(=O)[C@@H]2C[C@H](C(=O)NCc3ccc(F)cc3)[C@H](c3ccc(O)cc3)N2C1=O
The inhibition of the first is lower: -6.11% for the first, -1.29% for the second.

With `Nc1ccc2c3c(cccc13)C(=O)NC2=O` the inhibition was 28.5% (active).
